About 7,900 targets were measured; listed, in parts, are those with a hit and a random draw of the rest. About 0.6% of all pairs of compound and target were hits. Values without a mark were called inactive.
How the values were obtained:
Experiment in all cases: log2 fold change, soluble protein after heating vs DMSO (PISA); higher = thermal stabilisation; K562 cells, 10 uM, 30 min; active = over 0.2 and 3.5 SD of the protein, either way, in both replicates (recomputed)
saracatinib = compound: CN1CCN(CCOc2cc(OC3CCOCC3)c3c(Nc4c(Cl)ccc5c4OCO5)ncnc3c2)CC1 [saracatinib]
How it was run: (§1)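 Soluble protein was quantified by TMTpro 16plex LC-MS/MS after channel sums were equalised. It was obtained as the supernatant after 21,000xg for 90 min from pooled aliquots of K562 cells (2×10^6 cells/mL, 10 μM compound, 30 min) heated for 3 min across 48°C-58°C and extracted in PBS with 0.5% NP-40 at 4°C. Thermal stability values are relative to control samples and come from duplicates. They are given as log2 fold changes.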

sotrastaurin = compound: CN1CCN(c2nc(C3=C(c4c[nH]c5ccccc45)C(=O)NC3=O)c3ccccc3n2)CC1 [sotrastaurin]
How it was run: as §1

alvocidib = compound: CN1CC[C@H](c2c(O)cc(O)c3c(=O)cc(-c4ccccc4Cl)oc23)[C@H](O)C1 [alvocidib]
How it was run: as §1

Tubastatin A = compound: CN1CCc2c(c3ccccc3n2Cc2ccc(C(=O)NO)cc2)C1 [Tubastatin A]
How it was run: as §1

[1] = compound: CNC(=O)C1=CC=CC=C1NC2=NC(=NC=C2Cl)NC3=C(C=C(C=C3)N4CCOCC4)OC
How it was run: as §1

defactinib = compound: CNC(=O)c1ccc(Nc2ncc(C(F)(F)F)c(NCc3nccnc3N(C)S(C)(=O)=O)n2)cc1 [defactinib]
How it was run: as §1

rucaparib = compound: CNCc1ccc(-c2[nH]c3cc(F)cc4c3c2CCNC4=O)cc1 [rucaparib]
How it was run: as §1

[2] = compound: CNc1nc(-c2ccc3c(N)n[nH]c3c2)cc(N2C[C@@H](C(=O)NC3CCCCC3)CC[C@H]2C)n1
How it was run: as §1

encorafenib = compound: COC(=O)N[C@@H](C)CNc1nccc(-c2cn(C(C)C)nc2-c2cc(Cl)cc(NS(C)(=O)=O)c2F)n1 [encorafenib]
How it was run: as §1

[3] = compound: COC(=O)[C@H](CCSC)NC(=O)C1=C(C=C(C=C1)NC[C@H](CS)N)C2=CC=CC=C2
How it was run: as §1

[4] = compound: COC1=CC=C(C=C1)CN2C=CC3=C2C=C(C=C3)C(=O)NO
How it was run: as §1

filanesib = compound: CON(C)C(=O)N1N=C(c2cc(F)ccc2F)S[C@@]1(CCCN)c1ccccc1 [filanesib]
How it was run: as §1

zotarolimus = compound: CO[C@H]1C[C@@H]2CC[C@@H](C)[C@@](O)(O2)C(=O)C(=O)N2CCCC[C@H]2C(=O)O[C@H]([C@H](C)C[C@@H]2CC[C@H](n3cnnn3)[C@H](OC)C2)CC(=O)[C@H](C)/C=C(\C)[C@@H](O)[C@@H](OC)C(=O)[C@H](C)C[C@H](C)/C=C/C=C/C=C/1C [zotarolimus]
How it was run: as §1

idasanutlin = compound: COc1cc(C(=O)O)ccc1NC(=O)[C@@H]1N[C@@H](CC(C)(C)C)[C@](C#N)(c2ccc(Cl)cc2F)[C@H]1c1cccc(Cl)c1F [idasanutlin]
How it was run: as §1

alisertib = compound: COc1cc(Nc2ncc3c(n2)-c2ccc(Cl)cc2C(c2c(F)cccc2OC)=NC3)ccc1C(=O)O [alisertib]
How it was run: as §1

[5] = compound: COc1cc2nc(-c3cc(F)ccc3O)nc(N[C@@H]3CNC[C@H]3C(C)(C)O)c2cc1OC
How it was run: as §1

gefitinib = compound: COc1cc2ncnc(Nc3ccc(F)c(Cl)c3)c2cc1OCCCN1CCOCC1 [gefitinib]
How it was run: as §1

[6] = compound: COc1cccc2cc(-c3nc([C@H]4CC[C@H](C(=O)O)CC4)n4ncnc(N)c34)[nH]c12
How it was run: as §1

lapatinib = compound: CS(=O)(=O)CCNCc1ccc(-c2ccc3ncnc(Nc4ccc(OCc5cccc(F)c5)c(Cl)c4)c3c2)o1 [lapatinib]
How it was run: as §1

pictilisib = compound: CS(=O)(=O)N1CCN(Cc2cc3nc(-c4cccc5[nH]ncc45)nc(N4CCOCC4)c3s2)CC1 [pictilisib]
How it was run: as §1

UniProt Q8NBW4, sequence (Q8NBW4 whole entry, looked up): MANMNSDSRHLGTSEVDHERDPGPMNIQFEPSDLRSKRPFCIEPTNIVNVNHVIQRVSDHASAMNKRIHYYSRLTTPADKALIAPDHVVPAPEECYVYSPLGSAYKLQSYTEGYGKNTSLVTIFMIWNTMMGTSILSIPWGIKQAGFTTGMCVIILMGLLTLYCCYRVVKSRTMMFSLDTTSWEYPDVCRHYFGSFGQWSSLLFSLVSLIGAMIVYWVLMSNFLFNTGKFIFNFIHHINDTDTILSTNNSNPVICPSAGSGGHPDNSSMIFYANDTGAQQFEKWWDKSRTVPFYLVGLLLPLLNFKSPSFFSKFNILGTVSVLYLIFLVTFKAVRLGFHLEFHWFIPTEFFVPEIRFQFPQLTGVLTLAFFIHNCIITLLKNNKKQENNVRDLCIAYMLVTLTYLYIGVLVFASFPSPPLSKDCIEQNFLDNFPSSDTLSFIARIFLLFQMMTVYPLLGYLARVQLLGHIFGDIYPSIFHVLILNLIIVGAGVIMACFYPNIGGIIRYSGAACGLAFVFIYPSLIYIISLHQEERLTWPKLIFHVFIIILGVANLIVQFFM
UniProt Q9BUA3, sequence (Q9BUA3 whole entry, looked up): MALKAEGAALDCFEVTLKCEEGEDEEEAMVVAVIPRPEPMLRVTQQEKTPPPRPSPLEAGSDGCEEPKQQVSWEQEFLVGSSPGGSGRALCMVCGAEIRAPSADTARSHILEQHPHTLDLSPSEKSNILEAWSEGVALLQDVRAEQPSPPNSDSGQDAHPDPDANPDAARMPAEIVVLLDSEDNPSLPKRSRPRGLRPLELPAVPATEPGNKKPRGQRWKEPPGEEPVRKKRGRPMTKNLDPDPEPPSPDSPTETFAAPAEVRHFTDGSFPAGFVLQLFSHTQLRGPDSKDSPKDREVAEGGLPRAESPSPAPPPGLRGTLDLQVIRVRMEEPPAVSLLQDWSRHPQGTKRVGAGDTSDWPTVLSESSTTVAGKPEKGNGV
UniProt Q92609, sequence (Q92609 whole entry, looked up): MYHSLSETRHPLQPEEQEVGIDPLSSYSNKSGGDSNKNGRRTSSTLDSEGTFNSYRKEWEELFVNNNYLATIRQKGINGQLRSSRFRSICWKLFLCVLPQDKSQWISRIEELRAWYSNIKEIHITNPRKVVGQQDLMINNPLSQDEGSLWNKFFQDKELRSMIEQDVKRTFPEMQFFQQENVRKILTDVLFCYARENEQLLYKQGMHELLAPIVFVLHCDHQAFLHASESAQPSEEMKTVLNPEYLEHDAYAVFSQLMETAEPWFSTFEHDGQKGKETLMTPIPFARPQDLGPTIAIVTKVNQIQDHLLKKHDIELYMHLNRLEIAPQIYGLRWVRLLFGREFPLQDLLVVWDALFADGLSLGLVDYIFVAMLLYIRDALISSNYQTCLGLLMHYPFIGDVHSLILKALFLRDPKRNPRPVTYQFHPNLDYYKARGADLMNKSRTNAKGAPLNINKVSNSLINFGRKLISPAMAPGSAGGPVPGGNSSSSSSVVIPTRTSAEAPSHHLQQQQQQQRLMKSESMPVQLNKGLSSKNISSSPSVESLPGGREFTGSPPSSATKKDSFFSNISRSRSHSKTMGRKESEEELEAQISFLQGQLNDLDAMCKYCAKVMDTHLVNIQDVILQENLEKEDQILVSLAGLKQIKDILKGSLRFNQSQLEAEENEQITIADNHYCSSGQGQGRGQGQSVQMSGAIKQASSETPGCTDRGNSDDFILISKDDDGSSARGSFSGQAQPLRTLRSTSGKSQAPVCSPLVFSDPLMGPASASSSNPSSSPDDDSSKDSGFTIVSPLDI
UniProt P51687, sequence (P51687 whole entry, looked up): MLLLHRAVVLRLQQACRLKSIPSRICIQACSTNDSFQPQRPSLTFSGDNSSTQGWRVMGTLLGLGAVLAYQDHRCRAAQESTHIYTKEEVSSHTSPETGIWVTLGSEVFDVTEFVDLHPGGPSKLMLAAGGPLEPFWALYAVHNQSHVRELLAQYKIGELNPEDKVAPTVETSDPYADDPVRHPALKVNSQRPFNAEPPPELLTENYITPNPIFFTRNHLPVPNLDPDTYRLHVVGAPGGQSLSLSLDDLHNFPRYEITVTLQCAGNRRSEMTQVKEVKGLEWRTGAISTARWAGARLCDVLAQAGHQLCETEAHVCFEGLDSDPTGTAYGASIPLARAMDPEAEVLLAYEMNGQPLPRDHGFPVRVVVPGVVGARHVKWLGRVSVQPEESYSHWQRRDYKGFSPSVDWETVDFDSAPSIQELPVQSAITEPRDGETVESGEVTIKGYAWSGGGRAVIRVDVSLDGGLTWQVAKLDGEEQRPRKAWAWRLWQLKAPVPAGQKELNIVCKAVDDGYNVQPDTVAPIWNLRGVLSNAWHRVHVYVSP
UniProt Q9H254, sequence (Q9H254 whole entry, looked up): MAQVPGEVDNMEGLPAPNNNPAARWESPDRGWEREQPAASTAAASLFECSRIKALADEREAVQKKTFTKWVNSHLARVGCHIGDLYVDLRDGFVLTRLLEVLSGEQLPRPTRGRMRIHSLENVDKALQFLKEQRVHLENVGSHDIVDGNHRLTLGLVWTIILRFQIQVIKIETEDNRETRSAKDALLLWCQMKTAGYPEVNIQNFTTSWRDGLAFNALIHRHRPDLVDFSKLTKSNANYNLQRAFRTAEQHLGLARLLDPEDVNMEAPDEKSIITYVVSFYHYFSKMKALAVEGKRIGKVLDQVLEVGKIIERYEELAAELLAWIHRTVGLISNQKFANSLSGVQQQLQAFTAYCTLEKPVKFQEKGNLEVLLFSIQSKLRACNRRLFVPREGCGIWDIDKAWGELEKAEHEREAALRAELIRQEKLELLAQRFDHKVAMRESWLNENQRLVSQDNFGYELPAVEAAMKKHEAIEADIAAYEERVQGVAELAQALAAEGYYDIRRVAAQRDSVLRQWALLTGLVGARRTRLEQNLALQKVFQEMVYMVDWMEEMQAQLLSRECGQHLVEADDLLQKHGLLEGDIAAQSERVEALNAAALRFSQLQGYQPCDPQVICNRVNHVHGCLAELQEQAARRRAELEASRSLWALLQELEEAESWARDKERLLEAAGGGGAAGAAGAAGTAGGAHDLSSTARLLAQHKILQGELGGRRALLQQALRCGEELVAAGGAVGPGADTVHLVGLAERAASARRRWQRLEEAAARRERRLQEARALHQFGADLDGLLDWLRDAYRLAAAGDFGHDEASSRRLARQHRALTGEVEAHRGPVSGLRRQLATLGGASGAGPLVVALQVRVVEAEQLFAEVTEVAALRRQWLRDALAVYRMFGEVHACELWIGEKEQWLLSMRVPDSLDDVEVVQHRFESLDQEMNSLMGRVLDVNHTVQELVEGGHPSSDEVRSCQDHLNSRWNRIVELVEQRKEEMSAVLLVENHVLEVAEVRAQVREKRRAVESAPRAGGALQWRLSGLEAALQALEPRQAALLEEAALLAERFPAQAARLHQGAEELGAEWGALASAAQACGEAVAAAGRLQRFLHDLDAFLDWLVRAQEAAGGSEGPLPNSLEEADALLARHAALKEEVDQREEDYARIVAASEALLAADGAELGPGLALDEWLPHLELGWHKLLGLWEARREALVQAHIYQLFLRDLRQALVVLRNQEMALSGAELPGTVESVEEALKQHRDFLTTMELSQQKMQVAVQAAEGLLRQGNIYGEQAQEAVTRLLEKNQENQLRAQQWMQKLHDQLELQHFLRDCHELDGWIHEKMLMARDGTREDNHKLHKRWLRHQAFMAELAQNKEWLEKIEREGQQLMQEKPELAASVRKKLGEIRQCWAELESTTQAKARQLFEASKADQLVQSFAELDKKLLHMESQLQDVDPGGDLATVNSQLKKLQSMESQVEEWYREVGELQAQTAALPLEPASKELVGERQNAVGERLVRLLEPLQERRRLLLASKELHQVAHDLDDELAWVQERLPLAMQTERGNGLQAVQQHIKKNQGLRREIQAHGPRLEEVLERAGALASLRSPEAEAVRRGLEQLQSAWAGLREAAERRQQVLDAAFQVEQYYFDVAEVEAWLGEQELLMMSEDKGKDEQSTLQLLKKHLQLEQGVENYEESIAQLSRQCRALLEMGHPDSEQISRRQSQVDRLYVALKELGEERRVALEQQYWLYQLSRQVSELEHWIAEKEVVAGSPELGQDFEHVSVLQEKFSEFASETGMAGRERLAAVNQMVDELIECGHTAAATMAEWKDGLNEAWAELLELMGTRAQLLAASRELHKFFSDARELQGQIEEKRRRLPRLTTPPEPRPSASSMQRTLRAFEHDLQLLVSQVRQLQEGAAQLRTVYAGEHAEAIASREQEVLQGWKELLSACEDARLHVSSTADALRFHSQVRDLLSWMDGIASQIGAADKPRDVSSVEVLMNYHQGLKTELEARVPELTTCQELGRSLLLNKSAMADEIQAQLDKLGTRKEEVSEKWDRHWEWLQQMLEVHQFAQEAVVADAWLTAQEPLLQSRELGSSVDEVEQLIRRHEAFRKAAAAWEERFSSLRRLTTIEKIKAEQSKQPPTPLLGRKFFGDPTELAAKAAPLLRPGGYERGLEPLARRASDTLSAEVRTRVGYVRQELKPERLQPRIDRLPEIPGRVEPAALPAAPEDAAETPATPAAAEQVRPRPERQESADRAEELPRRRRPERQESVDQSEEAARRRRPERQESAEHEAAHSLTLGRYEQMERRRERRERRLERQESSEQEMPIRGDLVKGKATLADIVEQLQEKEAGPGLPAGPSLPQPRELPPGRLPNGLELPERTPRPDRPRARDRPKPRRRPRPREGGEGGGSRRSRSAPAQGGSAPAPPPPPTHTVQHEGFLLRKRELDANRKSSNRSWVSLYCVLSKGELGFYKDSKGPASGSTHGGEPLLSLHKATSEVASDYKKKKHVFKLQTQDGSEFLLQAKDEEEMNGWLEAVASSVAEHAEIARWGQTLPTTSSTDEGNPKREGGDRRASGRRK
UniProt O95926, sequence (O95926 whole entry, looked up): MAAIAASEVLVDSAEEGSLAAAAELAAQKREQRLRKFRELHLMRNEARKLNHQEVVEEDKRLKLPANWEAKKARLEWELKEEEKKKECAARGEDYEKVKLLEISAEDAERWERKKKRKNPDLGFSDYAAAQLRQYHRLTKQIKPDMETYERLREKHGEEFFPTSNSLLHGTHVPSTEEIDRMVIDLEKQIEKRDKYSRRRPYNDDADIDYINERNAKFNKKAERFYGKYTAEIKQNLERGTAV

Target | log2 fold change (saracatinib) | log2 fold change (sotrastaurin) | log2 fold change (alvocidib) | log2 fold change (Tubastatin A) | log2 fold change [1] | log2 fold change (defactinib) | log2 fold change (rucaparib) | log2 fold change [2] | log2 fold change (encorafenib) | log2 fold change [3] | log2 fold change [4] | log2 fold change (filanesib) | log2 fold change (zotarolimus) | log2 fold change (idasanutlin) | log2 fold change (alisertib) | log2 fold change [5] | log2 fold change (gefitinib) | log2 fold change [6] | log2 fold change (lapatinib) | log2 fold change (pictilisib)
SMARCE1 (UniProt Q969G3) | -0.036 | -0.204 | -0.033 | 0.018 | -0.032 | 0.579 (active) | -0.016 | 0.023 | 0.166 | -0.199 | 0.035 | 0.058 | 0.052 | 0.013 | -0.21 | -0.07 | 0.066 | 0.206 | 0.038 | -0.062
STAT3 (UniProt P40763) | 0.025 | -0.144 | -0.112 | 0.05 | 0.029 | -0.124 | -0.062 | -0.017 | 0.077 | -0.012 | 0.063 | -0.031 | 0.086 | -0.003 | 0.013 | 0.023 | 0 | -0.039 | 0.004 | 0.051
SPINDOC (UniProt Q9BUA3) | 0.185 | -0.23 | 0.025 | -0.121 | -0.039 | 0.068 | 0 | -0.02 | 0.057 | 0.049 | 0.165 | 0.221 | -0.02 | 0.008 | -0.113 | 0.145 | 0.073 | 0.017 | -0.045 | -0.117
TARBP1 (UniProt Q13395) | 0.026 | -0.036 | -0.031 | -0.033 | 0.021 | -0.026 | 0.042 | -0.027 | -0.041 | 0.014 | -0.036 | -0.077 | 0.105 | -0.027 | 0.096 | 0.049 | -0.026 | -0.019 | -0.015 | -0.078
SPTBN4 (UniProt Q9H254) | -0.056 | 0.009 | 0.095 | -0.005 | -0.284 | 0.039 | 0.059 | -0.035 | -0.076 | -0.002 | -0.036 | -0.068 | 0.014 | -0.237 | -0.116 | -0.202 | -0.047 | 0.158 | 0.041 | 0.175
SSRP1 (UniProt Q08945) | 0.01 | -0.049 | -0.157 | 0.099 | -0.052 | -0.23 (active) | -0.038 | -0.045 | 0.048 | -0.05 | 0.118 | 0.023 | 0.036 | -0.005 | -0.037 | -0.05 | 0.028 | -0.014 | 0.008 | -0.026
TFAM (UniProt Q00059) | -0.017 | 0.052 | 0.116 | 0.052 | -0.008 | 0.107 | 0.042 | -0.01 | 0.039 | 0.047 | -0.035 | 0.048 | 0.01 | 0.046 | -0.1 | 0.015 | -0.026 | -0.058 | -0.012 | -0.04
SULT1A1 (UniProt P50225) | 0.052 | -0.03 | -0.061 | -0.004 | 0.105 | -0.214 | -0.048 | 0.05 | 0.084 | -0.125 | 0.161 | 0.034 | 0.042 | -0.02 | 0.056 | 0.046 | 0.062 | -0.03 | 0.026 | 0.138
THRAP3 (UniProt Q9Y2W1) | 0.035 | 0.008 | 0.094 | 0.048 | -0.266 | -0.29 | -0.002 | -0.047 | -0.015 | 0.019 | 0.087 | 0.155 | -0.117 | 0.12 | -0.095 | -0.127 | 0.15 | 0.13 | 0.066 | 0.005
SYF2 (UniProt O95926) | -0.028 | -0.041 | 0.383 (active) | -0.016 | -0.086 | 0.286 | 0.029 | -0.14 | -0.062 | 0.038 | -0.236 | 0.069 | -0.174 | 0.058 | -0.07 | 0.191 | -0.109 | 0.02 | -0.025 | -0.092
SLC25A36 (UniProt Q96CQ1) | 0.233 | -0.057 | -0.018 | -0.027 | 0.013 | 0.011 | 0.066 | 0.016 | -0.055 | 0.162 | 0.006 | -0.069 | 0.013 | -0.064 | -0.03 | 0.083 | -0.014 | 0.001 | 0.107 | 0.052
SNX5 (UniProt Q9Y5X3) | 0 | -0.006 | -0.061 | -0.013 | -0.117 | -0.014 | -0.054 | 0.012 | 0.03 | 0.006 | -0.06 | -0.172 | 0.015 | -0.015 | -0.012 | -0.066 | -0.136 | 0.008 | 0.01 | -0.085
TBC1D5 isoform 2 (UniProt Q92609) | -0.033 | -0.169 | -0.077 | -0.036 | -0.013 | -0.088 | 0.015 | -0.159 | 0.119 | -0.055 | 0.048 | -0.01 | 0.048 | -0.052 | -0.021 | 0.006 | -0.031 | 0.003 | -0.062 | -0.091
SUOX (UniProt P51687) | 0.02 | 0.013 | -0.047 | -0.031 | -0.01 | 0.031 | -0.037 | -0.022 | 0.001 | 0.042 | -0.321 | -0.014 | 0.02 | 0.013 | -0.014 | 0.088 | 0.007 | 0.022 | -0.088 | 0.158
SPG21 (UniProt Q9NZD8) | 0.007 | -0.005 | -0.097 | 0.016 | -0.015 | -0.134 | 0.089 | 0.211 | -0.022 | 0.01 | -0.026 | 0 | 0.063 | 0.03 | -0.084 | 0.174 | 0.226 | 0.011 | 0.072 | 0.064
SLC38A9 (UniProt Q8NBW4) | 0.053 | -0.184 | -0.024 | -0.05 | 0.025 | -0.038 | -0.048 | -0.073 | -0.001 | 0.001 | 0.033 | 0.064 | -0.012 | -0.004 | 0 | 0.053 | -0.012 | 0.121 | -0.065 | -0.027

From the supplement of paper PMC10849652
